The panel holds about 83,000 compounds, 20% with a hit somewhere; the sample as a whole holds those more often.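 The test compound was applied at a single concentration to cells in 96-well plates for 48 hours, and percent growth was recorded.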 Active and inactive are the calls of the source. How the source made its calls: active means growth percent below 10; inactive means the rest.
The molecules below were run on DU-145 prostate (assay: NCI-60 one-dose screen, 48 h (100 = growth as untreated, 0 = no growth, -100 = all killed)). Conditions: 10 µM unless noted.

SMILES	growth
O=C(Nc1ccc(NC(=O)c2cc(=O)[nH]c3ccccc23)cc1)Nc1cccc(C(F)(F)F)c1	76.2% (inactive)
CCN(CC)CCCN1C(=O)c2c(c(C)c3c(oc4cc(O)ccc43)c2C)C1=O	-61.7% (active)
COc1cc(OC)cc(C2=C3CC[C@@H]4[C@H](CC[C@]5(C)C(=O)CC[C@@H]45)C3=CC3C(O)c4cccnc4N4C(=O)COC234)c1 (stereo not given in full)	110% (inactive)
Oc1ccc(CN2CCC(N3CCCCC3)CC2)c2cccnc12	37.9% (inactive)
CN(C)CC(=O)Nc1ccc2ncnc(Nc3ccc(Oc4cccc(C(F)(F)F)c4)c(Cl)c3)c2c1	48.2% (inactive)

What follows are molecules tested on K-562 leukemia in the same assay as above. Conditions: 10 µM unless noted.

SMILES	growth
COC(=O)c1ccc2c(c1)C(=O)c1c-2n(CCCN)c(=O)c2cc([N+](=O)[O-])ccc12	-100% (active)
O=C(Nn1c2c(sc1=Nc1ccccc1)C(=O)c1ccccc1C2=O)c1cc2ccc1CCc1ccc(cc1)CC2	77.8% (inactive)
O=C(CN1C(=O)CCC1=O)Nc1ncc(Cc2ccc(F)cc2)s1	98.5% (inactive)
Nc1ncnc2c1N=C(c1ccc(Cl)cc1)CC(c1ccc3c(c1)OCO3)N2 (stereo not given)	71.3% (inactive)
N#C/C(=C/c1ccc([N+](=O)[O-])cc1)n1nnc2cc(F)c(F)cc21	13.9% (inactive)
COc1ccc(C(=O)Nc2ncc(Cc3ccc(F)cc3)s2)cc1	8.46% (active)
CCN1CCN(Cc2cn(CC(=O)Nc3ccc4c(ccn4Cc4ccccc4)c3)nn2)CC1	94.8% (inactive)
CCOC(=O)C1=C(NC)OCC1=O	99% (inactive)
CC(=O)c1cc(O)c2ccccc2c1O	58% (inactive)
CC1(C)CC[C@]2(c3nnc(-c4ccncc4)o3)CC[C@H]3C(=CC[C@H]4[C@@]3(C)CC[C@H]3C(C)(C)C(=O)CC[C@]43C)[C@@H]2C1	40.8% (inactive)
CC(C)(C)n1cc(-c2ccnc(NCCCNS(=O)(=O)c3ccc(F)cc3)c2)c(-c2cccc(F)c2)n1	18.1% (inactive)
COc1cc(CNS(=O)(=O)c2ccc(C)cc2)ccc1OCc1cn(-c2ccc(Br)cc2)nn1	94.3% (inactive)
Cc1ccc(-c2csc(NC(=O)CN3CCN(c4cc5c(cc4F)c(=O)c(C(=O)O)cn5C4CC4)CC3)n2)cc1	9.66% (active)
CCCCCCCCCCCCCCCCCCOc1ccccc1CC(=O)OCC[N+]1(C)CCCC1	27% (inactive)
COc1ccc(-c2nc(/C=C3\SC(=NCc4ccccc4)NC3=O)c3ccccn23)cc1	18.4% (inactive)
COc1ccc2c3c([nH]c2c1)C(=O)c1nc(C)ccc1C3=O	40.7% (inactive)
CN(CCOc1ccc(C#N)cc1)CCOc1ccc(C#N)cc1	101% (inactive)
CCN1C(=O)N(CC)C2C1NN=c1s/c(=C\c3cccc([N+](=O)[O-])c3)c(=O)n12 (stereo not given)	10.5% (inactive)
O=C(CCCCCCN1CC(=O)N2[C@H](c3cc(Br)cs3)c3[nH]c4ccccc4c3C[C@H]2C1=O)NO	10.2% (inactive)
Cc1ccc(/C=C2\CN(C(=O)OC(C)(C)C)C/C(=C\c3ccc(C)cc3)C2=O)cc1	3.47% (active)

SMILES	growth
CN(C)CCNC(=O)c1cccc(-c2cnc3ccc(-c4ccc5c(c4)OCO5)nn23)c1	1.77% (active)
Cn1c(=O)c2c(nc(NC3=NS(=O)(=O)c4ccccc43)n2CC(=O)N2CCc3ccccc32)n(C)c1=O	114% (inactive)
Cc1ccc(NC(=S)NNC(=S)NNc2ccccc2)cc1C	8.18% (active)
C=CCn1c(SCC(=O)Nc2ccc(C(=O)/C=C/c3cc4cc(OC)ccc4nc3Cl)cc2)nnc1-c1ccc(Br)cc1	46.3% (inactive)
CCCC(=O)NC(c1ccc2c(c1)OCO2)c1ccc2cccnc2c1O (stereo not given)	7.6% (active)
c1ccc(C2=NN[C@H](c3cn(-c4ccccc4)nc3-c3ccccc3)C2)cc1	85.2% (inactive)
C[C@@H]1CCC[C@H]1CC(N)C(=O)O (stereo not given in full)	99% (inactive)
O=C1c2cccnc2C(=O)c2c1c(C(=O)NCCCN1CCCCC1)c1ccccn21	-25.4% (active)
CCCCCCCCn1ccc2cc(NC(=O)Cn3cc(CN4CCCCC4)nn3)ccc21	-13.5% (active)
COC(C(=O)[C@@H](O)[C@@H](C)O)[C@@H]1Cc2cc3cc(O[C@H]4C[C@@H](O[C@H]5C[C@@H](O)[C@H](O)C(C)O5)[C@H](O)C(C)O4)c(C)c(O)c3c(O)c2C(=O)[C@H]1O[C@H]1C[C@@H](O[C@H]2C[C@@H](O[C@H]3C[C@@H](O)[C@H](OC)C(C)O3)[C@@H](O)C(C)O2)[C@H](O)C(C)O1 (stereo not given in full)	5.99% (active)
CCCCN1C(=O)/C(=c2\sc3n(c2=O)C2C(NN=3)N(CC)C(=O)N2CC)c2ccccc21 (stereo not given)	5.85% (active)
COc1ccc2c(O)c(/C=C3\N=Nc4ncccc43)oc2c1C[C@H]1CCNC[C@H]1F	1.73% (active)
COc1ccc2c(O)c(/C=C3\N=Nc4ccccc43)oc2c1C[C@@H]1CCNC[C@H]1F	-37.6% (active)
COc1ccc(N2CCC(=O)NC2=S)cc1	107% (inactive)
CC(=O)OCc1nc(C#N)c(N(C)C)o1	99.2% (inactive)
O=C(Nc1ccc(NC(=O)c2cc(=O)[nH]c3ccccc23)cc1)Nc1cccc(C(F)(F)F)c1	53% (inactive)
CCN(CC)CCCN1C(=O)c2c(c(C)c3c(oc4cc(O)ccc43)c2C)C1=O	-14.4% (active)
COc1cc(OC)cc(C2=C3CC[C@@H]4[C@H](CC[C@]5(C)C(=O)CC[C@@H]45)C3=CC3C(O)c4cccnc4N4C(=O)COC234)c1 (stereo not given in full)	92.7% (inactive)
Oc1ccc(CN2CCC(N3CCCCC3)CC2)c2cccnc12	15.8% (inactive)
CN(C)CC(=O)Nc1ccc2ncnc(Nc3ccc(Oc4cccc(C(F)(F)F)c4)c(Cl)c3)c2c1	3.41% (active)
